Data reported in the supplement of paper PMC13380429.

System: Vero E6 infected with SARS-CoV-2
Assay: inhibition of SARS-CoV-2 cytopathic effect; higher = more antiviral protection, active = above 15
Details: 48 h

Measured: inhibition of SARS-CoV-2 cytopathic effect

Cc1cc(O)cc(C)c1Cl [chloroxylenol]
inactive: 1 nM -0.09% | 8.33 nM 1.72% | 100 nM -1.3% | 833.33 nM -0.83% | 10000 nM 0.1%

CC(C)(C)C(=O)OCOC(=O)[C@@H]1N2C(=O)[C@@H](NC(=O)[C@H](N)c3ccccc3)[C@H]2SC1(C)C [pivampicillin]
inactive: 1 nM 3.04% | 8.33 nM 3.24% | 100 nM 2.48% | 833.33 nM 0.64% | 10000 nM -3.25%

CC1(C)CC(=O)c2c(C(F)(F)F)nn(-c3ccc(C(N)=O)c(N[C@H]4CC[C@H](OC(=O)CN)CC4)c3)c2C1
inactive: 1 nM -1.61% | 8.33 nM 1.43% | 100 nM 2.1% | 833.33 nM -2.15% | 10000 nM -0.73%

Cc1ccc(O)c(N=Nc2ccccc2)n1
inactive: 1 nM -2.81% | 8.33 nM -4.41% | 100 nM -3.53% | 833.33 nM 0.01% | 10000 nM 3.77%

C[C@@H]1C[C@H]2[C@@H]3CCC4=CC(=O)C=C[C@]4(C)[C@@]3(F)[C@@H](O)C[C@]2(C)[C@H]1C(=O)CO [desoximetasone]
inactive: 1 nM -2.66% | 8.33 nM 0.15% | 100 nM -1.47% | 833.33 nM 1.96% | 10000 nM 0.8%

CON [methoxyamine]
inactive: 1 nM 0.67% | 8.33 nM -2.53% | 100 nM -0.44% | 833.33 nM -3.19% | 10000 nM -0.96%

O=c1[nH]cnc2c1ncn2[C@H]1CC[C@@H](CO)O1 [didanosine]
inactive: 1 nM 0.07% | 8.33 nM -2.03% | 100 nM 2.16% | 833.33 nM 3.97% | 10000 nM -1.54%

c1ccc2c(CC3=NCCN3)cccc2c1 [naphazoline]
inactive: 1 nM 1.08% | 8.33 nM 0.66% | 100 nM 0.05% | 833.33 nM 2.24% | 10000 nM 0.73%

COc1cc(C[C@H](C)[C@H](C)Cc2ccc3c(c2)OCO3)ccc1O [macelignan]
inactive: 1 nM 0.71% | 8.33 nM -0.62% | 100 nM 0.01% | 833.33 nM 2.57% | 10000 nM 1.91%

O=c1[nH]c(=O)c2ccccc2o1 [carsalam]
inactive: 1 nM -1.46% | 8.33 nM 0.95% | 100 nM 4.79% | 833.33 nM 0.99% | 10000 nM 4.32%

CC(C)[C@@H](C)/C=C/[C@@H](C)[C@H]1CC[C@H]2C3=CC=C4C[C@@H](O)CC[C@]4(C)[C@H]3CC[C@]12C [ergosterol]
inactive: 1 nM -3.22% | 8.33 nM 1.48% | 100 nM 0.86% | 833.33 nM 2.74% | 10000 nM 2.85%

N[C@H]1C[C@@H]1c1ccc(-c2cccc(O)c2)cc1
inactive: 1 nM 1.62% | 8.33 nM -1.45% | 100 nM -0.41% | 833.33 nM -1.63% | 10000 nM -0.24%

Oc1ccc(CC2NCCc3cc(O)c(O)cc32)cc1 (stereo not given) [higenamine]
inactive: 1 nM 1.31% | 8.33 nM 2.53% | 100 nM 1.77% | 833.33 nM -0.52% | 10000 nM -2.56%

C=CCN1CC[C@]23c4c5ccc(O)c4O[C@H]2C(=O)CC[C@@]3(O)[C@H]1C5
inactive: 1 nM -1.98% | 8.33 nM 1.85% | 100 nM 1.15% | 833.33 nM 3.34% | 10000 nM 0.28%

CCOC(=O)[N-]c1c[n+](N2CCOCC2)no1 [molsidomine]
inactive: 1 nM -0.39% | 8.33 nM 1.12% | 100 nM 2.15% | 833.33 nM 1.58% | 10000 nM -0.19%

COc1cc(C2Oc3cc([C@H]4Oc5cc(O)cc(O)c5C(=O)[C@@H]4O)ccc3OC2CO)ccc1O (stereo not given in full) [silibinin]
inactive: 1 nM -0.88% | 8.33 nM -0.77% | 100 nM 0.27% | 833.33 nM -1.29% | 10000 nM 1.72%

Nc1ncnc2c1ncn2[C@@H]1O[C@H](CO)[C@@H](O)[C@H]1O [adenosine]
inactive: 1 nM 2.02% | 8.33 nM 3.5% | 100 nM 0.67% | 833.33 nM -1.84% | 10000 nM 1.06%

COC1(C[S@@+]([O-])c2ccccc2)CCN(CCc2c[nH]c3ccc(F)cc23)CC1
inactive: 1 nM 1.49% | 8.33 nM 4.84% | 100 nM 3.16% | 833.33 nM 1.05% | 10000 nM -2.13%

CSc1ccc(C(=O)/C=C/c2cc(C)c(OC(C)(C)C(=O)O)c(C)c2)cc1 [elafibranor]
inactive: 1 nM -1.98% | 8.33 nM 1.58% | 100 nM -1.18% | 833.33 nM 2.15% | 10000 nM 3.31%
